biological target: E3 ubiquitin-protein ligase XIAP (Homo sapiens) (UniProt P98170); test: XIAP binders, primary screen, biophysical, small-molecule microarray, fluorescence 635 nm (AID 1181); settings: small-molecule microarray binding, higher = more signal;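 also: score merges 667 nm emission and signal to noise over triplicate slides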
Sequence (P98170 whole entry, looked up): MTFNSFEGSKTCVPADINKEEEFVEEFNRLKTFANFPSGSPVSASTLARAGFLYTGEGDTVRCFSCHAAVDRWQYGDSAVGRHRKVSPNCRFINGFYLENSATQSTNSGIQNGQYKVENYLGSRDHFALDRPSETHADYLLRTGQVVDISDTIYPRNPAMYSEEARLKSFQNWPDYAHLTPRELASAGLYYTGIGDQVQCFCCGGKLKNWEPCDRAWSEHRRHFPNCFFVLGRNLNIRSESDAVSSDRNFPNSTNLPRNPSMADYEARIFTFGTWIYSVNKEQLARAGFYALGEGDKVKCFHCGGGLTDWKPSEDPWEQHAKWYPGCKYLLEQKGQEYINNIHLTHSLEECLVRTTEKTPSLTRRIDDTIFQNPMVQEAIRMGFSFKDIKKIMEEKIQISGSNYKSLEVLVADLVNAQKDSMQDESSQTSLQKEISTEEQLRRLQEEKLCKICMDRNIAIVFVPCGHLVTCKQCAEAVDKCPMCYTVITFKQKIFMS

| Compound | composite z-score |
| --- | --- |
| CCOC(=O)C1=C[C@@H](CC)N(S(=O)(=O)c2ccc(C)cc2)[C@H]1c1ccccc1 | 0.289 |
| COC(=O)[C@@]1(Cc2ccccc2)[C@H]2c3cc(C(=O)N(C)C)n(Cc4c(-c5ccccc5)noc4C)c3C[C@H]2CN1C(=O)c1ccccc1 | 0.424 |
| COCCOC(=O)N1C(=O)[C@@]2(c3cc(C#CCNC(N)=O)ccc31)[C@H](c1ccccc1OCCO)N1[C@H](c3ccccc3)[C@H](c3ccccc3)OC(=O)[C@H]1[C@@H]2C(N)=O | -0.0525 |
| CC(C)N1C(=O)[C@@]2(c3ccc([N+](=O)[O-])cc3)CC(=O)N(CC34CC5CC(CC(C5)C3)C4)[C@@H]2c2ccc(CO)cc21 | -0.0224 |
| CC(=O)NCCCC[C@@H]1NC(=O)[C@@H]2C[C@H](C(=O)NCCCCN(C)C)[C@H](c3ccc(O)cc3)N2C1=O | -0.23 |
| Cc1ccccc1C(O)C1C=CC2C(=O)N(C)C(=O)C2N1N1CCCCC1 (stereo not given) | 0.124 |
| CCOC(=O)C[C@H]1[C@H](OC(=O)c2ccc(C(=O)c3ccccc3)cc2)[C@@H](NC(=O)C2CCCCC2)c2cc(OCCCO)ccc2N1C(=O)c1ccccc1 | -0.145 |
| COc1ccc([Si](C)(C)[C@@H]2[C@@H](CC(=O)N3CCC[C@H]3CO)O[C@]3(C(=O)N(C)c4c(Br)cc(C)cc43)[C@H]2C)cc1 | 0.287 |
| COC(=O)[C@@]1(Cc2ccc(F)cc2)[C@H]2c3cc(C(=O)N4CCCC4)n(Cc4cccc5ccccc45)c3C[C@H]2CN1C(=O)c1ccccc1 | 0.487 |
| C=CC(COC(C)=O)NS(=O)(=O)c1ccc(Br)cc1 (stereo not given) | -0.338 |

— PubChem BioAssay
